In PubChem BioAssay AID1159580 (chemical genetic matrix, 2015):
Among all 5,500 compounds or so, about 2,000 (36%) were called active. Not shown: some 18% with an inconclusive outcome. Some of the results follow. A number with no mark means an inactive call. Cut-off read from the data, not from the text of the source: active = normalized growth mostly below about 0.91 (no sharp cut-off); inconclusive = no clear call, values can overlap the other calls; inactive = mostly above about 0.92.

Assay: chemical genetic growth profiling, strain panel (AID 1159580);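 note: tested at 20 µM; growth read once vehicle control cultures reached saturation at 30 °C; 1 = growth at the plate median or of vehicle wells; lower values mean less growth of the strain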
Conditions: growth OD

C=C1C(=O)O[C@@H]2C3O[C@]3(C)CC/C=C(\C)CC[C@@H]12 (some centres not stated)
normalized growth (S. cerevisiae deletion strains, locus YJR075W, strain HOC1, active compounds read low): 0.828 (active)
normalized growth (S. cerevisiae deletion strains, locus YKL009W, strain mrt4, active compounds read low): 0.913
normalized growth (S. cerevisiae deletion strains, locus YKL068W, active compounds read low): 0.936 (active)
normalized growth (S. cerevisiae deletion strains, locus YKL085W, strain MDH1 (second series), active compounds read low): 0.932
normalized growth (S. cerevisiae deletion strains, locus YKL085W, strain MDH1, active compounds read low): 0.932
normalized growth (S. cerevisiae deletion strains, locus YKL160W, strain elf1, active compounds read low): 0.946
normalized growth (S. cerevisiae deletion strains, locus YKL190W, strain CNB1, active compounds read low): 0.796 (active)
normalized growth (S. cerevisiae deletion strains, locus YKR001C, strain vps1, active compounds read low): 0.544 (active)
normalized growth (S. cerevisiae deletion strains, locus YKR026C, strain gcn3, active compounds read low): 0.991
normalized growth (S. cerevisiae deletion strains, locus YKR091W, strain srl3, active compounds read low): 0.99
normalized growth (S. cerevisiae deletion strains, locus YLL001W, strain dnm1, active compounds read low): 0.968
normalized growth (S. cerevisiae deletion strains, locus YLL026W, active compounds read low): 0.987
normalized growth (S. cerevisiae deletion strains, locus YLL041C, strain sdh2, active compounds read low): 0.987
normalized growth (S. cerevisiae deletion strains, locus YLR027C, strain aat2, active compounds read low): 0.969
normalized growth (S. cerevisiae deletion strains, locus YLR039C, strain RIC1, active compounds read low): 0.245 (active)
normalized growth (S. cerevisiae deletion strains, locus YLR058C, strain SHM2, active compounds read low): 0.934
normalized growth (S. cerevisiae deletion strains, locus YLR102C, strain apc9, active compounds read low): 0.944
normalized growth (S. cerevisiae deletion strains, locus YLR113W, strain HOG1, active compounds read low): 0.932
normalized growth (S. cerevisiae deletion strains, locus YLR221C, strain rsa3, active compounds read low): 0.993
normalized growth (S. cerevisiae deletion strains, locus YLR258W, strain gsy2, active compounds read low): 0.999
normalized growth (S. cerevisiae deletion strains, locus YLR262C, strain YPT6 (second series), active compounds read low): 0.566 (active)
normalized growth (S. cerevisiae deletion strains, locus YLR262C, strain YPT6, active compounds read low): 0.193 (active)
normalized growth (S. cerevisiae deletion strains, locus YLR268W, strain sec22, active compounds read low): 0.68 (active)
normalized growth (S. cerevisiae deletion strains, locus YLR320W, strain mms22, active compounds read low): 0.893
normalized growth (S. cerevisiae deletion strains, locus YLR330W, strain CHS5, active compounds read low): 0.849 (active)
normalized growth (S. cerevisiae deletion strains, locus YLR342W, strain FKS1 (second series), active compounds read low): 0.536 (active)
normalized growth (S. cerevisiae deletion strains, locus YLR342W, strain FKS1, active compounds read low): 0.94
normalized growth (S. cerevisiae deletion strains, locus YLR357W, strain rsc2, active compounds read low): 1.08
normalized growth (S. cerevisiae deletion strains, locus YLR370C, strain arc18, active compounds read low): 0.964
normalized growth (S. cerevisiae deletion strains, locus YLR371W, strain rom2, active compounds read low): 0.791 (active)
normalized growth (S. cerevisiae deletion strains, locus YLR384C, strain iki3, active compounds read low): 0.975
normalized growth (S. cerevisiae deletion strains, locus YLR418C, strain cdc73, active compounds read low): 0.42 (active)
normalized growth (S. cerevisiae deletion strains, locus YML016C, strain PPZ1, active compounds read low): 0.911 (active)
normalized growth (S. cerevisiae deletion strains, locus YML032C, strain rad52, active compounds read low): 0.87 (active)
normalized growth (S. cerevisiae deletion strains, locus YML120C, strain ndi1, active compounds read low): 0.96
normalized growth (S. cerevisiae deletion strains, locus YML124C, strain tub3, active compounds read low): 0.929 (active)
normalized growth (S. cerevisiae deletion strains, locus YMR058W, strain fet3, active compounds read low): 0.992
normalized growth (S. cerevisiae deletion strains, locus YMR078C, strain ctf18, active compounds read low): 0.741 (active)
normalized growth (S. cerevisiae deletion strains, locus YMR125W, strain sto1, active compounds read low): 0.792 (active)
normalized growth (S. cerevisiae deletion strains, locus YMR129W, active compounds read low): 0.993
normalized growth (S. cerevisiae deletion strains, locus YMR205C, strain PFK2, active compounds read low): 0.938
normalized growth (S. cerevisiae deletion strains, locus YMR223W, strain ubp8, active compounds read low): 0.801 (active)
normalized growth (S. cerevisiae deletion strains, locus YMR231W, strain pep5, active compounds read low): 0.982
normalized growth (S. cerevisiae deletion strains, locus YMR263W, strain SAP30, active compounds read low): 0.9
normalized growth (S. cerevisiae deletion strains, locus YMR307W, strain GAS1, active compounds read low): 0.26 (active)
normalized growth (S. cerevisiae deletion strains, locus YNL067W, strain RPL9B, active compounds read low): 0.808 (active)
normalized growth (S. cerevisiae deletion strains, locus YNL071W, strain lat1, active compounds read low): 0.804 (active)
normalized growth (S. cerevisiae deletion strains, locus YNL128W, strain TEP1, active compounds read low): 0.925
normalized growth (S. cerevisiae deletion strains, locus YNL153C, strain GIM3, active compounds read low): 0.822 (active)
normalized growth (S. cerevisiae deletion strains, locus YNL183C, strain NPR1, active compounds read low): 0.952
normalized growth (S. cerevisiae deletion strains, locus YNL209W, strain ssb2, active compounds read low): 0.979
normalized growth (S. cerevisiae deletion strains, locus YNL233W, strain BNI4, active compounds read low): 0.763 (active)
normalized growth (S. cerevisiae deletion strains, locus YNL248C, strain rpa49, active compounds read low): 0.897
normalized growth (S. cerevisiae deletion strains, locus YNL250W, strain rad50, active compounds read low): 0.933
normalized growth (S. cerevisiae deletion strains, locus YNL271C, strain bni1, active compounds read low): 0.905 (active)
normalized growth (S. cerevisiae deletion strains, locus YNL298W, strain CLA4, active compounds read low): 0.878 (active)
normalized growth (S. cerevisiae deletion strains, locus YNL307C, strain MCK1, active compounds read low): 0.165 (active)
normalized growth (S. cerevisiae deletion strains, locus YNL322C, strain KRE1 (second series), active compounds read low): 0.981
normalized growth (S. cerevisiae deletion strains, locus YNL322C, strain KRE1, active compounds read low): 0.861 (active)
normalized growth (S. cerevisiae deletion strains, locus YNR049C, strain mso1, active compounds read low): 0.997
normalized growth (S. cerevisiae deletion strains, locus YNR052C, strain pop2, active compounds read low): 0.818 (active)
normalized growth (S. cerevisiae deletion strains, locus YOL006C, strain TOP1, active compounds read low): 0.547
normalized growth (S. cerevisiae deletion strains, locus YOL012C, strain htz1): 0.318
normalized growth (S. cerevisiae deletion strains, locus YOL147C, strain pex11, active compounds read low): 0.883 (active)
normalized growth (S. cerevisiae deletion strains, locus YOR001W, strain rrp6, active compounds read low): 1.01
normalized growth (S. cerevisiae deletion strains, locus YOR061W, strain CKA2, active compounds read low): 0.918
normalized growth (S. cerevisiae deletion strains, locus YOR069W, strain VPS5, active compounds read low): 0.935
normalized growth (S. cerevisiae deletion strains, locus YOR070C, strain gyp1, active compounds read low): 0.977
normalized growth (S. cerevisiae deletion strains, locus YOR080W, strain dia2, active compounds read low): 0.998
normalized growth (S. cerevisiae deletion strains, locus YOR083W, strain WHI5, active compounds read low): 0.965
normalized growth (S. cerevisiae deletion strains, locus YOR106W, strain vam3, active compounds read low): 0.955
normalized growth (S. cerevisiae deletion strains, locus YOR136W, strain idh2, active compounds read low): 0.905 (active)
normalized growth (S. cerevisiae deletion strains, locus YOR144C, strain elg1, active compounds read low): 0.901 (active)
normalized growth (S. cerevisiae deletion strains, locus YOR184W, strain ser1, active compounds read low): 0.628 (active)
normalized growth (S. cerevisiae deletion strains, locus YOR231W, strain MKK1, active compounds read low): 0.977
normalized growth (S. cerevisiae deletion strains, locus YOR265W, strain rbl2, active compounds read low): 0.978
normalized growth (S. cerevisiae deletion strains, locus YOR270C, strain vph1, active compounds read low): 0.92
normalized growth (S. cerevisiae deletion strains, locus YOR290C, strain snf2, active compounds read low): 0.971
normalized growth (S. cerevisiae deletion strains, locus YOR316C, strain cot1, active compounds read low): 0.93
normalized growth (S. cerevisiae deletion strains, locus YPL051W, strain arl3, active compounds read low): 0.921
normalized growth (S. cerevisiae deletion strains, locus YPL055C, strain LGE1, active compounds read low): 0.743 (active)
normalized growth (S. cerevisiae deletion strains, locus YPL078C, strain atp4, active compounds read low): 0.94
normalized growth (S. cerevisiae deletion strains, locus YPL106C, strain sse1, active compounds read low): 0.869
normalized growth (S. cerevisiae deletion strains, locus YPL240C, strain hsp82, active compounds read low): 0.991
normalized growth (S. cerevisiae deletion strains, locus YPL241C, strain CIN2, active compounds read low): 0.922 (active)
normalized growth (S. cerevisiae deletion strains, locus YPL256C, strain CLN2, active compounds read low): 0.93
normalized growth (S. cerevisiae deletion strains, locus YPR119W, strain clb2, active compounds read low): 0.908 (active)
normalized growth (S. cerevisiae deletion strains, locus YPR141C, strain kar3, active compounds read low): 0.902 (active)
normalized growth (S. cerevisiae deletion strains, locus YPR163C, strain tif3, active compounds read low): 0.355 (active)
normalized growth (S. cerevisiae deletion strains, locus YPR167C, strain met16, active compounds read low): 0.932
normalized growth (S. cerevisiae deletion strains, strain wtn01, active compounds read low): 0.786 (active)
normalized growth (S. cerevisiae strains, strain wild type, active compounds read low): 0.806 (active)
